# Source: the supplement of paper PMC6555819
# Assays:
# Assay in all cases: PBM binding z-score (relative to random genomic background probes); higher = stronger binding; sequences stand for … in GC…GCGATTGACAGCGTAGAATGAAGG
# [1] = tested on: PPARg:RXRa DBDmut IVT, anti-RXR (DBD mutation: RXRa K156A/R161A, NR concentration 270 nM, RXRa partner concentration 90 nM)
# Outline: (§1)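 Scanned fluorescence from custom Agilent 4×180K protein-binding microarrays was regression-normalized. Binding z-scores use random background probes as reference. Ligand-free nuclear receptor dimers were incubated on the arrays for 1 h and detected with antibodies against each partner (one per run).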
# [2] = tested on: PPARg:RXRa IVT, anti-PPARg (NR concentration 270 nM, RXRa partner concentration 90 nM)
# Outline: as §1
# [3] = tested on: PPARg DBDmut:RXRa IVT, anti-PPARg (DBD mutation: PPARg1 K132A/R137A, NR concentration 270 nM, RXRa partner concentration 90 nM)
# Outline: as §1
# [4] = tested on: PPARg DBDmut IVT, anti-PPARg (DBD mutation: PPARg1 K132A/R137A, NR concentration 270 nM)
# Outline: as §1
# [5] = tested on: PPARg homodimer (NR concentration 180 nM)
# Outline: as §1
# [6] = tested on: PXR:RXRa (NR concentration 270 nM, RXRa partner concentration 90 nM)
# Outline: as §1
# [7] = tested on: PXR homodimer (NR concentration 270 nM)
# Outline: as §1
# [8] = tested on: RARa:RXR (NR concentration 270 nM, RXRa partner concentration 90 nM)
# Outline: as §1
# [9] = tested on: RARa homodimer (NR concentration 270 nM)
# Outline: as §1
# [10] = tested on: RARb:RXRa (NR concentration 270 nM, RXRa partner concentration 90 nM)
# Outline: as §1
sequence,measurement,setting,value
TATACAGGGTCAAAGGCCAGATTACGAATGTCGA,PBM binding z-score,[1],2.17
same,PBM binding z-score,[2],4.84
same,PBM binding z-score,[3],2.19
same,PBM binding z-score,[4],3.09
same,PBM binding z-score,[5],2.87
same,PBM binding z-score,[6],4.54
same,PBM binding z-score,[7],0.853
same,PBM binding z-score,[8],6.01
same,PBM binding z-score,[9],1.67
same,PBM binding z-score,[10],4.43
AGTCGAAGTTCACTAGGTAACGTAAGATTCAGCT,PBM binding z-score,[1],1.76
same,PBM binding z-score,[2],3.45
same,PBM binding z-score,[3],0.653
same,PBM binding z-score,[4],0.81
same,PBM binding z-score,[5],0.849
same,PBM binding z-score,[6],1.88
same,PBM binding z-score,[7],1.18
same,PBM binding z-score,[8],0.939
same,PBM binding z-score,[9],0.371
same,PBM binding z-score,[10],2.91
CCATACGGGTCACTGACAGGTTATAGCATTTGGA,PBM binding z-score,[1],2.31
same,PBM binding z-score,[2],3.21
same,PBM binding z-score,[3],0.442
same,PBM binding z-score,[4],0.0659
same,PBM binding z-score,[5],2.58
same,PBM binding z-score,[6],3.55
same,PBM binding z-score,[7],0.194
same,PBM binding z-score,[8],4.58
same,PBM binding z-score,[9],1.68
same,PBM binding z-score,[10],3.81
ATCTCTAGGTAAGACTGAGTTCAGTGAAGAACGC,PBM binding z-score,[1],1.52
same,PBM binding z-score,[2],1.3
same,PBM binding z-score,[3],0.582
same,PBM binding z-score,[4],0.923
same,PBM binding z-score,[5],0.874
same,PBM binding z-score,[6],2.66
same,PBM binding z-score,[7],3.46
same,PBM binding z-score,[8],0.632
same,PBM binding z-score,[9],0.634
same,PBM binding z-score,[10],0.692
CCGATTGGGGCAAAGGTTACCATACTCAGTACGA,PBM binding z-score,[1],2.91
same,PBM binding z-score,[2],4.24
same,PBM binding z-score,[3],0.329
same,PBM binding z-score,[4],0.0522
same,PBM binding z-score,[5],1.15
same,PBM binding z-score,[6],2.32
same,PBM binding z-score,[7],-0.232
same,PBM binding z-score,[8],3.81
same,PBM binding z-score,[9],-0.223
same,PBM binding z-score,[10],2.31
TTACCAAGGTGAGCTGAGGTCGTCGATCCAACTC,PBM binding z-score,[1],0.887
same,PBM binding z-score,[2],2.1
same,PBM binding z-score,[3],-0.228
same,PBM binding z-score,[4],-0.875
same,PBM binding z-score,[5],-0.188
same,PBM binding z-score,[6],3.92
same,PBM binding z-score,[7],0.167
same,PBM binding z-score,[8],1.43
same,PBM binding z-score,[9],-0.863
same,PBM binding z-score,[10],1.8
CCTACTGGGGCAAGGTCATTGATCAGTCAAAGCA,PBM binding z-score,[1],4.91
same,PBM binding z-score,[2],5.97
same,PBM binding z-score,[3],1.59
same,PBM binding z-score,[4],0.39
same,PBM binding z-score,[5],4.67
same,PBM binding z-score,[6],3.88
same,PBM binding z-score,[7],1.04
same,PBM binding z-score,[8],4.17
same,PBM binding z-score,[9],0.391
same,PBM binding z-score,[10],3.5
ACTATTAGTGGAGACGAGGGCAACCGATAGGTTG,PBM binding z-score,[1],-0.144
same,PBM binding z-score,[2],0.852
same,PBM binding z-score,[3],0.383
same,PBM binding z-score,[4],0.735
same,PBM binding z-score,[5],-0.247
same,PBM binding z-score,[6],0.218
same,PBM binding z-score,[7],0.0964
same,PBM binding z-score,[8],0.0871
same,PBM binding z-score,[9],0.227
same,PBM binding z-score,[10],0.779
CGAACGAGGGCACGAGTTGATAGCAAATGCCGAT,PBM binding z-score,[1],3.89
same,PBM binding z-score,[2],3.93
same,PBM binding z-score,[3],0.0277
same,PBM binding z-score,[4],-0.0688
same,PBM binding z-score,[5],-0.0293
same,PBM binding z-score,[6],0.738
same,PBM binding z-score,[7],0.271
same,PBM binding z-score,[8],1.12
same,PBM binding z-score,[9],-0.123
same,PBM binding z-score,[10],2.6
CATACATGGTCAGCTAGGCCAGAGTAGGGACGGC,PBM binding z-score,[1],-0.304
same,PBM binding z-score,[2],0.125
same,PBM binding z-score,[3],0.136
same,PBM binding z-score,[4],-0.418
same,PBM binding z-score,[5],-0.795
same,PBM binding z-score,[6],-0.724
same,PBM binding z-score,[7],-0.583
same,PBM binding z-score,[8],-0.808
same,PBM binding z-score,[9],0.055
same,PBM binding z-score,[10],0.8
CAGCCTAGGTCGGGGCCAGTATAGGAGGAACGTT,PBM binding z-score,[1],-0.532
same,PBM binding z-score,[2],-0.678
same,PBM binding z-score,[3],-0.979
same,PBM binding z-score,[4],-1.04
same,PBM binding z-score,[5],-0.152
same,PBM binding z-score,[6],-0.445
same,PBM binding z-score,[7],-0.795
same,PBM binding z-score,[8],-0.269
same,PBM binding z-score,[9],-1.01
same,PBM binding z-score,[10],1.02
CCGACTGGGGCGGAAAGGTTACCATACCATCCGG,PBM binding z-score,[1],-0.0321
same,PBM binding z-score,[2],0.59
same,PBM binding z-score,[3],-0.91
same,PBM binding z-score,[4],-0.926
same,PBM binding z-score,[5],0.423
same,PBM binding z-score,[6],1.17
same,PBM binding z-score,[7],-0.39
same,PBM binding z-score,[8],1.96
same,PBM binding z-score,[9],-0.133
same,PBM binding z-score,[10],1.43
GCTGCTATGTCAGGTTGGTCAGCTAACGGGTACG,PBM binding z-score,[1],0.218
same,PBM binding z-score,[2],-0.36
same,PBM binding z-score,[3],-0.641
same,PBM binding z-score,[4],-1.12
same,PBM binding z-score,[5],-0.452
same,PBM binding z-score,[6],-0.319
same,PBM binding z-score,[7],-0.426
same,PBM binding z-score,[8],-0.149
same,PBM binding z-score,[9],-0.632
same,PBM binding z-score,[10],0.458
